# Results taken from the supplement of paper PMC10681739.
# Assays:
# [1] = biological target: T1, ETS1 (UniProt P14921); assay: ETS1 binding intensity (PBM fluorescence), ETS1 alone (arbitrary fluorescence units); higher = stronger binding; conditions: ETS1 concentration 1 nM; RUNX1 concentration 0 nM
# T1 sequence: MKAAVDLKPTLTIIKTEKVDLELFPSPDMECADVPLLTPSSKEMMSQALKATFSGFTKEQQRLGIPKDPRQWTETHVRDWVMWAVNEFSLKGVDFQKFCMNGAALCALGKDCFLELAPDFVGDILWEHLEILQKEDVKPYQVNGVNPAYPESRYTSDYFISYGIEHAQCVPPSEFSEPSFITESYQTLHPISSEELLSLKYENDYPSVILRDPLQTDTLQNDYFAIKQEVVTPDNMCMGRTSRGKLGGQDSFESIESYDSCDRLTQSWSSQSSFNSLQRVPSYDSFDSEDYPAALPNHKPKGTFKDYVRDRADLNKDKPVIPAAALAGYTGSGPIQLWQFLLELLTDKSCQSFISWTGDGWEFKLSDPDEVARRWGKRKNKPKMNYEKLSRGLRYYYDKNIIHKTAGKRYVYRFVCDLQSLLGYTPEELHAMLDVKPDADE
# [2] = biological target: RUNX1 (UniProt Q01196); assay: RUNX1 binding intensity (PBM fluorescence), RUNX1 alone (arbitrary fluorescence units); higher = stronger binding; conditions: RUNX1 concentration 2 nM; ETS1 concentration 0 nM
# Chain of RUNX1 (Q01196 whole entry): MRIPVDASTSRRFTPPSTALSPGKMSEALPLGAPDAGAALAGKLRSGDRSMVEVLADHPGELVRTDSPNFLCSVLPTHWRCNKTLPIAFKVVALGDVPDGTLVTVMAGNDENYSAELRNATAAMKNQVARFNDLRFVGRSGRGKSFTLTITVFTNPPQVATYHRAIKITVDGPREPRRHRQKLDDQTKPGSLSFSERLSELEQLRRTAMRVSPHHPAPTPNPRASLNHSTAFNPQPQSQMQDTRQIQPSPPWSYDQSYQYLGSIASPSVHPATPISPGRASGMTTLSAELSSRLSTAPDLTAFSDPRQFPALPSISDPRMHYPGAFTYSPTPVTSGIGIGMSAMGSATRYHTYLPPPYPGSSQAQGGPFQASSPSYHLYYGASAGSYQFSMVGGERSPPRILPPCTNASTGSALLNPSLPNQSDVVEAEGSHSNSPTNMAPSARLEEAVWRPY
# Protocol: (§1)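 Cooperative gcPBM on 36-bp genomic probes with neighbouring ETS1 and RUNX1 sites. Recombinant human RUNX1 (2 nM) was incubated alone or with ETS1 (25 nM) and detected with anti-RUNX1 antibody plus Alexa488 secondary. Values are medians over 4 replicate spots; the RUNX1+ETS1 data were normalised to the RUNX1-only data. The probes sit in constant array flanks that are not printed.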
# [3] = biological target: T1, ETS1; assay: ETS1 binding intensity (PBM fluorescence) in presence of RUNX1, normalised to ETS1-only experiment (arbitrary fluorescence units); higher = stronger binding; conditions: ETS1 concentration 1 nM; RUNX1 concentration 25 nM
# [4] = biological target: RUNX1 (UniProt Q01196); assay: RUNX1 binding intensity (PBM fluorescence) in presence of ETS1, normalised to RUNX1-only experiment (arbitrary fluorescence units); higher = stronger binding; conditions: RUNX1 concentration 2 nM; ETS1 concentration 25 nM
# Protocol: as §1
# 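Throughout, for RUNX1 binding intensity (PBM fluorescence) in presence of ETS1, normalised to RUNX1-only experiment: Full-length recombinant human ETS1 or RUNX1 bound to double-stranded 36-bp genomic probes on microarrays, detected by protein-specific primary antibody and Alexa488 secondary, spot fluorescence as median of four replicate spots.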
# 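Throughout, for RUNX1 binding intensity (PBM fluorescence), RUNX1 alone: Full-length recombinant human RUNX1 bound to double-stranded 36-bp genomic probes on a high-density microarray, scored as Alexa488 fluorescence per spot via anti-RUNX1 antibody, median of four replicate spots.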
Sequence,ETS1 binding intensity [1],RUNX1 binding intensity [2],ETS1 binding intensity [3],RUNX1 binding intensity [4]
TTTCACTTCCGGCATGTTTTTCACCCACAGGGATAT,3910,1130,3980,2750
CCGCTGAGAACAGGATGTGGGTGTCAGGAGGTGAAG,4850,765,7410,1530
TGGAGAGCACAGGAAGTGGCCCACAGCCCAGGCCAA,5790,766,6890,1280
GTTCTTATCCTGTGGCTCGTTTGTGGTTACTGACAT,425,4330,741,4260
AGCTGAGAGCCTGCCGGAAGCCACAGCTTCTTCTCG,4180,801,5670,1200
GGCTGCAGGAAGTGGGAAGGTGTGGCTTTGAGTCTC,1830,755,2460,1820
GTGCTGAGCAGCTTCCCGTCTGCGGTGAAGACAGCC,396,1150,1040,1930
CGGGCTGGGAGGAAGTGATGGCTGACCACAGAGGAG,1130,1000,4610,1570
CGGGACACAGGAAGCCGTTGTGGGGCCCCGGGGCCA,1960,711,1970,982
CACCCGCCCCCCGGAAGTGCCGGTGGTTGGGCTCCG,5120,703,7610,1540
AAGTGGAGAGCGGAAGTGAGCTGTGGGTGACTGCAG,6780,759,8400,1240
AGTGGATAGCACTTCCTTCTCTTACCACAGTTCCTT,365,1020,558,1610
CCACCCACTTCCTGCCCTAGCTAGTGTGGTATTTTT,1050,907,1640,7970
AGACCCGGAAGAACTTGTCCCAGTGTTGACCACACC,505,870,1100,938
AGAGGCAGCTTCCGGAGACTGCTCTGTGGCCAGTTT,794,711,1070,1310
AGGGACTTCCGGTGACCAGAGCACTAGCGCCGCAAA,2160,768,1990,2070
CCCTGACTTTTACGGAAATAGCGGTCCAAAAGCGCC,986,880,1080,1160
TTGTCGGGTATGGGATGTGGGCAGAGAGTATGATGG,604,866,835,797
ACACAAACAGGAAGTGTTTGTGGTCCCTGCCTTTAG,7210,748,14500,1590
